Results as given in the supplement of paper PMC9177965.
Where “and” joins values, the source holds several entries; their conditions need not be identical. Identical values can stand only once.

System: HT29 sg-Ctrl (RNF43 wildtype)
Experiment: cell viability activity relative to DMSO (negative = inhibition); higher = more viable cells (less growth inhibition)
Settings: 5 µM; 96 h
Protocol: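 Broad Repurposing Library primary screen at a single dose of 5 uM. HT29 sg-Ctrl and HT29 RNF43 G659fs CRISPR-edited isogenic cells were seeded at 2500 cells/well in 384-well plates in duplicate and treated for 96 h. Viability was read by CellTiter-Glo and reported as % activity relative to DMSO, with MG132 as the positive control (negative = growth inhibition).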

SMILES | cell viability activity
COc1cc2cc(c1Cl)N(C)C(=O)C[C@H](OC(=O)C(C)C)[C@]1(C)O[C@@H]1[C@H](C)[C@@H]1C[C@@](O)(NC(=O)O1)[C@H](OC)/C=C/C=C(\C)C2 | -61.7%
C[C@]12O[C@H](C[C@]1(O)CO)n1c3ccccc3c3c4c(c5c6ccccc6n2c5c31)CNC4=O | -84.6%
N#CC(C#N)=NNc1cccc(Cl)c1 | -68.2%
COc1ccc(C[C@H]2NC[C@H](O)[C@H]2OC(C)=O)cc1 | -95.3%
CC1CC(C)C(=O)C(C(O)CC2CC(=O)NC(=O)C2)C1 (centres undefined) | -81.2%
C/C1=C/C[C@@H](/C(C)=C/c2csc(C)n2)OC(=O)C[C@H](O)C(C)(C)C(=O)[C@H](C)[C@@H](O)[C@@H](C)CCC1 | -42.3%
Cc1sc2c(c1C)C(c1ccc(Cl)cc1)=N[C@@H](CC(=O)Nc1ccc(O)cc1)c1nnc(C)n1-2 | -59.2%
C/C=C(\C)C(=O)N[C@@H](c1ccccc1)[C@@H](O)C(=O)O[C@H]1C[C@@]2(O)[C@@H](OC(=O)c3ccccc3)[C@@H]3[C@]4(OC(C)=O)CO[C@@H]4C[C@H](O)[C@@]3(C)C(=O)[C@H](OC(C)=O)C(=C1C)C2(C)C | -69.3%
C[C@]12CC[C@H](O)C[C@H]1CC[C@@H]1[C@@H]2C[C@@H](O)[C@]2(C)[C@@H](C3=CC(=O)OC3)CC[C@]12O | -79.8%
CC[C@H]1CN2CCc3cc(OC)c(OC)cc3[C@@H]2C[C@@H]1C[C@H]1NCCc2cc(OC)c(OC)cc21 | -92.7% and -98.3%
CN(C)C(=S)SSC(=S)N(C)C | -69%
C[C@]12CC[C@H]3[C@@H](CC[C@]4(O)C[C@@H](O)CC[C@]34C=O)[C@@]1(O)CC[C@@H]2C1=CC(=O)OC1 | -75.5%
COC(=O)C[C@](O)(CCC(C)(C)O)C(=O)O[C@@H]1C(OC)=C[C@]23CCCN2CCc2cc4c(cc2[C@H]13)OCO4 | -83.6%
C[C@@]1(CO)[C@H](O)CC[C@@]2(C)[C@H]1CC[C@H]1C[C@@H]3C[C@@]12CC[C@]3(O)CO | -34.1%
